In ChEMBL document CHEMBL1201862, “PubChem BioAssay data set” (2004):
Screen size: about 420,000 compounds; about 50,000 (12%) were called active. Not shown: some 26% with an inconclusive outcome. No cut-off for these calls is given here. The full list was thinned out, with actives kept by preference.

What follows are molecules tested against Tyrosyl-DNA phosphodiesterase 1 (Homo sapiens) (UniProt Q9NUW8) (assay: qHTS for Inhibitors of human tyrosyl-DNA phosphodiesterase 1 (TDP1): qHTS in cells in presence of CPT.).
Format: functional

Tyrosyl-DNA phosphodiesterase 1 (Homo sapiens), sequence (Q9NUW8 whole entry): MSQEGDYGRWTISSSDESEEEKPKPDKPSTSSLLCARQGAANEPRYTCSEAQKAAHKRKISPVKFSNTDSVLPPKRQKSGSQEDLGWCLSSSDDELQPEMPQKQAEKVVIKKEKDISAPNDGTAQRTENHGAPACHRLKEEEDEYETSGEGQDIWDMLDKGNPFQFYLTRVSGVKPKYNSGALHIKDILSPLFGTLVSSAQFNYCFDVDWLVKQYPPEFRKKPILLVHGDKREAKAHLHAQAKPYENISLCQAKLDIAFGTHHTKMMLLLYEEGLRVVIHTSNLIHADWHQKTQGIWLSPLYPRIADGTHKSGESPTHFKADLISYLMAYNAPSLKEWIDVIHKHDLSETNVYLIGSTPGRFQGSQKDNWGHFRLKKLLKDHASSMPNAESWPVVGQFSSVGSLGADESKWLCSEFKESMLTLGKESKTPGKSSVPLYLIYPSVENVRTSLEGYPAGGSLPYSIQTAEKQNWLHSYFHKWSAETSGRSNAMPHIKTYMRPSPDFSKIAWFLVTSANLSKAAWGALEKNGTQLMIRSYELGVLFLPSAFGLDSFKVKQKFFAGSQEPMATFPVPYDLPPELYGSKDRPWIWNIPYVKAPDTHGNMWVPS

Potency, active:
COc1ccccc1/C=C/C(=O)c1cccs1 9.44 µM, ICCCCN1C=S(CI)c2ccccc21 (stereo not given) 10 µM, Cc1cccc2c1N(CCCCI)C=S2C (stereo not given) 3.98 µM, COc1ccc(OC)c(/C=C/c2cccc3c2N(CCCCI)C=S3/C=C/c2cc(OC)ccc2OC)c1 (stereo not given) 6.31 µM, CC(C)C(C)c1cccc2c1NC=S2C(C)C(C)C (stereo not given) 5.62 µM
